Results on 17 compounds are retold here after PubChem BioAssay.

Active and inactive are the calls of the source.

Experiment [1] can be described thus: binders of probe aFSTL3 on microarray, primary screen, stem cell growth factor project, biochemical, small-molecule microarray, fluorescence 635/667 (AID 1064).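 Further: measures binding of the biotinylated anti-FSTL3 antibody to printed compounds.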 To be noted: higher = more signal.
A short description of experiment [2]: binders from COS7 lysate, DM2A8 probe, primary screen, torsin A project, cell lysate, small-molecule microarray, fluorescence 635/667 (AID 1065). The note with it: higher = more signal, COS7 lysate expressing mutant human TOR1A.
Experiment [3] is described as follows: binders of probe aFGF2 on microarray, primary screen, stem cell growth factor project, biochemical, small-molecule microarray, fluorescence 635/667 (AID 1067).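 Further: measures binding of biotinylated aFGF2 protein to printed compounds on slides; z-score merges feature fluorescence and signal-to-noise across triplicate slides.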 To be noted: higher = more signal.
Experiment [4] is described as follows: binders of probe aFGF10 on microarray, primary screen, stem cell growth factor project, biochemical, small-molecule microarray, fluorescence 635/667 (AID 1071).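 Further: score merges 667 nm spot intensity and signal to noise from triplicate slides.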 The note with it: higher = more signal.
The target of experiment [5] is Neurogenic locus notch homolog protein 2 (Homo sapiens) (UniProt Q04721). Put plainly: Notch2 binders on small-molecule microarrays, primary screen, biochemical, small-molecule microarray, 635 nm fluorescence, stem cell growth factors (AID 1073). The note with it: Notch2 binding, higher = more signal.
Chain of Neurogenic locus notch homolog protein 2 (Homo sapiens) (Q04721 whole entry, looked up, canonical isoform): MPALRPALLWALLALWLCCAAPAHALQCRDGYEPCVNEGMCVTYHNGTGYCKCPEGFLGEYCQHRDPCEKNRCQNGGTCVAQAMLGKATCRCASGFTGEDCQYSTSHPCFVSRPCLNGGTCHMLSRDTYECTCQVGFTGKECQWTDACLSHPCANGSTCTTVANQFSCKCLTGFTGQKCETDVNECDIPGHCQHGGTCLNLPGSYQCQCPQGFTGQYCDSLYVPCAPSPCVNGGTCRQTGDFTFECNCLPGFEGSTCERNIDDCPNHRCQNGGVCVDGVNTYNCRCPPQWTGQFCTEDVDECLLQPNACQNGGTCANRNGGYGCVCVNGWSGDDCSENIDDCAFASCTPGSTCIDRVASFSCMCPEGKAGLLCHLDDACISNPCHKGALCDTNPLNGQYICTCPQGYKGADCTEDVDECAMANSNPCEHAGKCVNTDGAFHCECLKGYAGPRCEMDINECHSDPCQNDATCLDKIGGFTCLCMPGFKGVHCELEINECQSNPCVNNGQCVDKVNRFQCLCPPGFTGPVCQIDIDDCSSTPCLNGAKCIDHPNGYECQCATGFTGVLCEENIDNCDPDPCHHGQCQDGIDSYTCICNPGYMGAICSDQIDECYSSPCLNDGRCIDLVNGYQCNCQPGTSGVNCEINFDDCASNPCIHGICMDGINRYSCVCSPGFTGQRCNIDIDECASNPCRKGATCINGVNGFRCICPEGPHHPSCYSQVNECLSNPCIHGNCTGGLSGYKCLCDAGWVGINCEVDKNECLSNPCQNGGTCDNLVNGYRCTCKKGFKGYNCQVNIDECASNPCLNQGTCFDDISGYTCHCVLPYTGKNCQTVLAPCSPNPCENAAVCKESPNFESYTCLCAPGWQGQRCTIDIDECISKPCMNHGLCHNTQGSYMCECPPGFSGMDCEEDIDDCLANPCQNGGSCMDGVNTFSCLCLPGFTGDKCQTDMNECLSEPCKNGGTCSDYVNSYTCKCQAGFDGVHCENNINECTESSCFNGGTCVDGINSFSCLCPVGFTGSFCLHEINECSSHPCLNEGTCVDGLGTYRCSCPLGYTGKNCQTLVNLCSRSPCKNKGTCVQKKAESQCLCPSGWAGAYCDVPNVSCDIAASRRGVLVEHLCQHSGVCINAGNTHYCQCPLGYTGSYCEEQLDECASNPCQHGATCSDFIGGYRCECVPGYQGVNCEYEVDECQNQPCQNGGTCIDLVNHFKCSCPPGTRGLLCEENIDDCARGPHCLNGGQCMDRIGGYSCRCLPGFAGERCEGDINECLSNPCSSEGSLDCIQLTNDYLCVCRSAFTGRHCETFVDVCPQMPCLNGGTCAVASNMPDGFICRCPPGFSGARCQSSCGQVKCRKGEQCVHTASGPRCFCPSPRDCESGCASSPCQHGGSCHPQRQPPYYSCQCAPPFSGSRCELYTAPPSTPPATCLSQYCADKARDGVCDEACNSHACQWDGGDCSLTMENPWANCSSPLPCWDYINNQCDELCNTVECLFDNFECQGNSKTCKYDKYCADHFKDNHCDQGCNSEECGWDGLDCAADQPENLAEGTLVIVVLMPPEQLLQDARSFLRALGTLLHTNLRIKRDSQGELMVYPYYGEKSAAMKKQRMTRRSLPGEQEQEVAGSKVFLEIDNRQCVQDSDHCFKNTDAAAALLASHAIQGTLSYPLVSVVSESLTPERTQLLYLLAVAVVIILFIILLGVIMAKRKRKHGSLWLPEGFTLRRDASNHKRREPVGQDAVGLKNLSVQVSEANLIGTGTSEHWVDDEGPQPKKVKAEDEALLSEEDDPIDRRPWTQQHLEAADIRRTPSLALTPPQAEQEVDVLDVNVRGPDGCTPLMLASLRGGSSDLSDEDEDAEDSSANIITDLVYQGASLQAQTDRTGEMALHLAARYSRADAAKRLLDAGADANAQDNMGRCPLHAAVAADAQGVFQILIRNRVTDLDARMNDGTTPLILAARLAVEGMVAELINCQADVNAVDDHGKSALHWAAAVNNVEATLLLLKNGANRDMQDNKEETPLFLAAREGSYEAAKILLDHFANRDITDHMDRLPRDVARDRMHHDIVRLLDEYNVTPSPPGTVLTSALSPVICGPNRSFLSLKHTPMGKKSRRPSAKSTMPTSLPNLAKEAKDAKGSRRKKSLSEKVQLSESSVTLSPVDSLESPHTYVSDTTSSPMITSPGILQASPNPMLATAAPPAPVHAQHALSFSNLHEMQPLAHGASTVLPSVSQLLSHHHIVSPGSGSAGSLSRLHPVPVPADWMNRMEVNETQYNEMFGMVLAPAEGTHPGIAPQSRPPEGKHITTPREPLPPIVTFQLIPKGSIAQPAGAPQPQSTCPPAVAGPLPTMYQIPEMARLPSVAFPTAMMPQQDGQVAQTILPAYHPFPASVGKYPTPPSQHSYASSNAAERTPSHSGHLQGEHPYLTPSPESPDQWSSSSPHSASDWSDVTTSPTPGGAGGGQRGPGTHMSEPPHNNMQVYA
In experiment [6] the target is Pro-neuregulin-1, membrane-bound isoform (Homo sapiens) (UniProt Q02297). The experiment in a line: NRG1 binders on small-molecule microarrays, primary screen, psychiatric disease protein project, biochemical, small-molecule microarray, fluorescence 635/667 (AID 1075).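 Further: score combines 667 nm spot fluorescence with signal to noise.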 To be noted: NRG1 binding, 635 nm fluorescence, higher = more signal.
Chain of Pro-neuregulin-1, membrane-bound isoform (Homo sapiens) (Q02297 whole entry, looked up, the tested form may be a part, canonical isoform): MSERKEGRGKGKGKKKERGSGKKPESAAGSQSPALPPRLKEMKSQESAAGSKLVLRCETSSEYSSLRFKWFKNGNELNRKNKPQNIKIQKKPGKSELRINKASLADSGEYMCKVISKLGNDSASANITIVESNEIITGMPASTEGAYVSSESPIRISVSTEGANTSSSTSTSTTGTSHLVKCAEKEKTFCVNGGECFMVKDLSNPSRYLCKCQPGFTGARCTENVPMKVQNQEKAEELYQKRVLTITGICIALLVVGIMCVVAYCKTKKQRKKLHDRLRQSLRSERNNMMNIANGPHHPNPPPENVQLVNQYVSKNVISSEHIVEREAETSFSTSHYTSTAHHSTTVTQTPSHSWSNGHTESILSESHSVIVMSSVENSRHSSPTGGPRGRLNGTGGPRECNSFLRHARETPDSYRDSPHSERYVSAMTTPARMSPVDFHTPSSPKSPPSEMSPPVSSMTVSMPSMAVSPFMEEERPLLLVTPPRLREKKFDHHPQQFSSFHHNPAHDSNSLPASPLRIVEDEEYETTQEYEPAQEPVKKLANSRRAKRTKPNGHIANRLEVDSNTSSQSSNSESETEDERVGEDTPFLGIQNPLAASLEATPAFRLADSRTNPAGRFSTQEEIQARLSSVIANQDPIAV
The subject of experiment [7] is Neuregulin-1 EGF-like domain. Put plainly: binders of neuregulin-1 EGF-like domain, primary screen, biochemical, small-molecule microarray, 635 nm fluorescence (AID 1081).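 Further: binding of the protein to compounds printed on small-molecule microarray slides.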 The note with it: small-molecule microarray binding, higher = more signal.
Experiment [8] is described as follows: FRG1 promoter luciferase signal modulators, primary screen, FRG1 inhibition for FSHD, cell-based, C2C12 myotubes, firefly/Renilla luciferase, luminescence (AID 1084). To be noted: higher = more signal, called active from +8 up or from −8 down.
Experiment [9] in a line: binders of probe aFST on microarray, primary screen, stem cell growth factor project, biochemical, small-molecule microarray, fluorescence 635/667 (AID 1086).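 Further: score merges 667 nm fluorescence with signal-to-noise of each printed compound spot.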 The note with it: higher = more signal.
A short description of experiment [10]: binders of probe aHhip on microarray, primary screen, stem cell growth factor project, biochemical, small-molecule microarray, fluorescence 635/667 (AID 1087).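 Further: score merges spot fluorescence at 667nm with spot signal to noise ratio.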 To be noted: higher = more signal.

`COc1cc2c(cc1O)C(c1cccs1)N(Cc1ccc([N+](=O)[O-])o1)CC2` (stereo not given): the composite z-score in experiment [1] is -0.116; in [2], 1.85; in experiment [3], -0.0265; in [4] it was 0.724; in experiment [5], 0.881; in experiment [6], 1.54. For the same compound, the composite z-score in [7] was 0.387; in experiment [9] it was 0.583; in experiment [10], -0.0994. In addition, the z-score in [8] is -1.63 (inactive).

Turning to `C=C(CCCC)/C(=C/C[C@@H](OC(C)=O)c1ccccc1OCCO)c1cc(C(=O)OC)ccc1OC`, the composite z-score in [1] is 0.0248; in experiment [2] it was -0.0044; in experiment [3], -0.0996; in experiment [4] it was 0.187; in [5], -0.659; in experiment [6], -0.0693. The values for the composite z-score in experiment [7], in [9] and in experiment [10] were -0.0487, -0.38 and -0.271, respectively. Further, in experiment [8], the z-score was 0.549 (inactive).

Consider `CN(C)CCCCCCNC(=O)[C@@H]1C[C@@H]2C(=O)N[C@@H](CCCC[N+](C)(C)C)C(=O)N2[C@@H]1c1ccc(O)cc1`, for which the composite z-score is -0.725 in [1]; 0.601 in experiment [2]; -0.183 in experiment [3]; -0.0779 in [4]; -1.07 in experiment [5]; 0.334 in [6]. In addition, the composite z-score in [7] is 1.25; in experiment [9], -0.334; in [10], -0.865. In addition, the z-score in experiment [8] was 4.62 (inactive).

Regarding `CC1CC/C=C\[C@H]2OC34C=CCN(Cc5ccccc5)C(=O)[C@H]3N(C(C)CO)C(=O)[C@@H]4C2C(=O)O1` (stereo not given in full), the composite z-score in experiment [1] is -0.504; in experiment [2] it was -0.33; in experiment [3] it was -0.138; in experiment [4], 0.0852; in experiment [5] it was -0.257; in experiment [6], -0.771. Besides, the values for the composite z-score in [7], in experiment [9] and in [10] were 1.44, -0.021 and -0.0672, respectively. Further, the z-score in [8] is 0.251 (inactive).

In the case of `COC(=O)C(CC#Cc1ccc2c(c1)[C@]1(C(=O)N2)[C@H](c2ccccc2OCCO)N2[C@H](c3ccccc3)[C@H](c3ccccc3)OC(=O)[C@H]2[C@@H]1C(N)=O)C(=O)OC`, the composite z-score in experiment [1] stood at 1.88; in [2], 0.726; in [3] it was 0.255; in experiment [4] it was 0.774; in experiment [5], 0.806; in experiment [6], 1.69. Besides, the results for the composite z-score in experiment [7], in [9] and in [10] were 1.32, 1.84 and 0.087, respectively. Also, the z-score in experiment [8] was -1.84 (inactive).

Take `O=C1C2C=CC(C(O)C=Cc3ccc([N+](=O)[O-])cc3)N(Nc3ccccc3F)C2C(=O)N1c1ccccc1` (stereo not given): the composite z-score was determined as 0.133 in experiment [1]; 0.537 in [2]; 0.0135 in experiment [3]; 1.03 in experiment [4]; 1.51 in [5]; 1.39 in experiment [6]. In addition, the composite z-score was 1.16 in [7], 1.11 in experiment [9] and 0.0274 in experiment [10]. Further, the z-score in experiment [8] is 0.477 (inactive).

On to `NC(=O)[C@@H]1[C@H]2C(=O)O[C@H](c3ccccc3)[C@H](c3ccccc3)N2[C@H](c2ccc(OCCO)cc2)[C@@]12C(=O)Nc1ccc(C#CC3=CCCCC3)cc12`, for which the composite z-score in experiment [1] is -0.342; in experiment [2], 0.18; in [3] it was -0.125; in experiment [4] it was 1.18; in experiment [5] it was 1.23; in experiment [6], 1.11. Also, the composite z-score in experiment [7] was 1.16; in [9], 0.447; in experiment [10], -0.227. Moreover, the z-score in experiment [8] is 1.15 (inactive).

For the compound `COCCCNC(=O)[C@@]1(CCS(=O)(=O)c2ccccc2)N=C(c2ccc(OCCCO)cc2)O[C@H]1c1ccccc1N=[N+]=[N-]`, the composite z-score is 0.205 in experiment [1]; 2.1 in [2]; 0.137 in experiment [3]; 1.17 in experiment [4]; 1.48 in experiment [5]; 1.7 in experiment [6]. Besides, the composite z-score in experiment [7] is 1.23; in experiment [9] it was 1.63; in [10], -0.0645. Moreover, in [8], the z-score is 1.72 (inactive).

Consider `CCCCCN1CC=CC23O[C@@H]4C=CCOC(=O)[C@@H]4[C@H]2C(=O)N(C(C)CO)[C@@H]3C1=O` (stereo not given in full), for which the composite z-score is 0.484 in experiment [1]; 1.52 in experiment [2]; -0.195 in experiment [3]; -0.109 in [4]; -0.825 in experiment [5]; 0.913 in [6]. In addition, the composite z-score in experiment [7] is 1.49; in [9], -0.637; in experiment [10] it was -0.399. Further, the z-score in experiment [8] is -0.02 (inactive).

Regarding `Cc1ccc([C@H]2C(C(=O)O)=CCN2S(=O)(=O)c2ccc(C)cc2)cc1`, the composite z-score in experiment [1] is -0.0451; in experiment [2], 0.0722; in experiment [3] it was -0.0271; in experiment [4], 0.231; in experiment [5], 0.539; in experiment [6] it was 1.24. Besides, the composite z-score in experiment [7] was 1.1; in experiment [9], 0.224; in experiment [10], -0.0305. The z-score in experiment [8] was -0.186 (inactive).

In the case of `COC(=O)[C@@]1(Cc2ccc(F)cc2)[C@H]2c3cc(C(=O)N(C)C)n(Cc4ccc(C)o4)c3C[C@H]2CN1C(=O)c1ccccc1`, the composite z-score in experiment [1] is 2.58; in experiment [2], 3.31; in experiment [3] it was 0.62; in experiment [4] it was 0.0793; in experiment [5] it was 0.0386; in experiment [6], 1.8. In addition, the composite z-score in experiment [7] is 1.13; in [9] it was 2.31; in [10], 0.683. For the same compound, the z-score in experiment [8] is 0.626 (inactive).

For `C=CCNC(=O)[C@@H]1[C@H]2C(=O)O[C@H](c3ccccc3)[C@H](c3ccccc3)N2[C@H](c2ccc(OCCO)cc2)[C@@]12C(=O)N(C(=O)OCCOC)c1ccc(C#CCNC(N)=O)cc12`, the composite z-score in experiment [1] was 0.204; in [2], 0.672; in experiment [3] it was -0.0502; in experiment [4] it was 0.399; in experiment [5] it was 1.25; in experiment [6], 0.748. The figures for the composite z-score in experiment [7], in experiment [9] and in experiment [10] were 1.1, 0.798 and -0.0994, respectively. In addition, the z-score in experiment [8] was 0.635 (inactive).

Regarding `COc1ccc([Si](C)(C)[C@H]2[C@H](CCO)O[C@@]3(C(=O)N(Cc4ccccc4)c4ccc(N5CCCCC5=O)cc43)[C@@H]2C)cc1`, the composite z-score was -0.347 in experiment [1]; 0.455 in experiment [2]; -0.0428 in [3]; 0.74 in [4]; 0.333 in experiment [5]; 0.39 in experiment [6]. For the same compound, the composite z-score in [7] was 0.909; in experiment [9] it was -0.227; in experiment [10], -0.0645. Moreover, the z-score in [8] was -2.44 (inactive).

As to `C=CCNC(=O)[C@H]1[C@@H]2C(=O)O[C@@H](c3ccccc3)[C@@H](c3ccccc3)N2[C@@H](c2ccc(OCCO)cc2)[C@]12C(=O)Nc1ccc(C#CCC(C(=O)OC)C(=O)OC)cc12`, the composite z-score in experiment [1] is -0.378; in [2] it was 0.632; in experiment [3], 0.0501; in [4] it was 0.441; in [5], 1.17; in experiment [6] it was 1.17. The composite z-score in [7] is 1.18; in [9], 0.452; in experiment [10], 0.0373. The z-score in [8] is 0.0693 (inactive).

As for `CCCC[C@@H]1C[C@H]1[C@@H](NC(=O)c1cccnc1)c1ccc(Cl)cc1`, the composite z-score is 1.58 in experiment [1]; -1.02 in experiment [2]; -0.423 in experiment [3]; -1.77 in [4]; -1.69 in experiment [5]; -0.549 in experiment [6]. Also, the composite z-score in [7] was -0.977; in experiment [9], -0.513; in [10] it was 0.216. Moreover, in experiment [8], the z-score is 0.188 (inactive).

Regarding `C=CCN1C(=O)[C@]2(Cc3ccccc3)N=C(c3ccc(OCCCO)cc3)O[C@@H]2c2ccccc21`, the composite z-score in experiment [1] was -0.0832; in experiment [2], 0.481; in [3] it was -0.0119; in experiment [4], -0.0215; in experiment [5], 1.35; in experiment [6], 1.55. Further, the figures for the composite z-score in [7], in experiment [9] and in [10] were 1.41, 0.395 and -0.0994, respectively. Moreover, in [8], the z-score was -1.05 (inactive).

In the case of `CCCC1(C(=O)OC)C=C2C(=C(c3ccccc3)C(=O)C2C)CN1` (stereo not given), the composite z-score in experiment [1] was 1.43; in [2], -0.289; in [3] it was -0.0869; in [4], -0.121; in experiment [5] it was 0.725; in experiment [6] it was 0.768. The composite z-score in [7] came out at 0.861; in experiment [9], 0.387; in experiment [10], 0.154. The z-score in experiment [8] was 2.51 (inactive).
